# MazF activator – activators of E. coli MazEF toxin-antitoxin RNase, primary screen, biochemical, fluorescence, uHTS; activation, % at 20 µM; actives 0.32% (n = 350,000); Endoribonuclease toxin MazF (Escherichia coli (strain K12)), P0AE70; FAM/BHQ RNA-DNA oligo cleavage fluorescence, 5 h; AID 504720, 2011; in the data active = activation above about 50%
# Target sequence (P0AE70 whole entry, looked up): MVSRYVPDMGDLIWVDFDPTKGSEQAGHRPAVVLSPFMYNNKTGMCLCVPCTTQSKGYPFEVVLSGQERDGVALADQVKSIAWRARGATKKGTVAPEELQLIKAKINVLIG
# Mtb bLac sens – beta-lactam sensitization of Mtb H37Rv, H37Rv; M. tuberculosis H37Rv growth with meropenem, percent inhibition; inhibition, % at 25 µM; actives 0.27% (n = 330,000); AID 434955, 2010; call rule not given here;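 also: growth measured after seven days incubation then overnight dye step; 0% = bacteria only wells and 100% = bacteria with antibiotic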
# FBA Mtb inh – Mtb FBA enzyme inhibitors, primary screen, biochemical, fluorescence, strain H37Rv | inhibition, % at 1 µM | Fructose-bisphosphate aldolase (Mycobacterium tuberculosis (strain ATCC 25618 / H37Rv)), … | AID 588726, 2011 | purified M. tuberculosis FBA, fluorescence read-out | actives 2.3% (n = 360,000); in the data active = inhibition above about 27%;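 also: 0% = vehicle and 100% = reference inhibitor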
# Target sequence (P9WQA3 whole entry, looked up): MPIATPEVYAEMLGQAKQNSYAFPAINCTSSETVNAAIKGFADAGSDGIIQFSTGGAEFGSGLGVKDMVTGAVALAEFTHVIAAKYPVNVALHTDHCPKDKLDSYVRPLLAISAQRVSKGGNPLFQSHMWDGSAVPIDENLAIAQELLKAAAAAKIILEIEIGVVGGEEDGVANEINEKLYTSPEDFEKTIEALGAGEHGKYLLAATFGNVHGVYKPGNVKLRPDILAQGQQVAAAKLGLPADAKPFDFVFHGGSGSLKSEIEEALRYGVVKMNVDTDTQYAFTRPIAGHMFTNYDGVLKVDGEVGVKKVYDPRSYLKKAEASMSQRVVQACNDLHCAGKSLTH
# GDH-TPI inh – GDH-TPI coupling enzyme inhibitors, primary screen, artefact control for M. tuberculosis FBA inhibitor project, biochemical, absorbance, full deck; GDH-TPI coupled enzyme counterscreen, NADH absorbance; inhibition, % at 4.8 µM; actives 1.2% (n = 360,000);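 also: 0% = DMSO wells and 100% = wells lacking the enzyme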
# CCHFV vOTU inh – CCHFV vOTU protease inhibitors, primary screen, biochemical, Pep-AMC substrate, fluorescence. Crimean-Congo hemorrhagic fever virus L polyprotein viral ovarian tumor (vOTU) protease …. AID 651958, 2012. actives 0.55% (n = 370,000). inhibition, % at 11.5 µM; also: 0% = vehicle wells with enzyme and 100% = no enzyme wells
# Starred values were filed as active, the others as inactive; ? = inconclusive; / = not tested or not shown; + = active, no number. The list is not random: actives were taken first. Their share in the collection is about 4%. Rule as the data show it, unless noted: active = inhibition above about 30%; inactive = the rest.
SMILES,MazF activator,Mtb bLac sens,FBA Mtb inh,GDH-TPI inh,CCHFV vOTU inh
O=C(O)CCn1c2ccccc2c2nc3ccccc3nc21,12.8,1.2,-0.6,31.4*,15.6
Cc1c(CCC(=O)N2C[C@H]3C[C@@H](C2)c2cccc(=O)n2C3)c(=O)oc2c(C)c(O)ccc12,/,/,190.7*,7.6,-177.5
O=C(O)c1cc2c(ccc3ccccc32)oc1=O,/,-4.7,+,9.7,-230.7
Cc1c(CC(=O)N[C@H](C(=O)O)C(C)C)c(=O)oc2cc3c(cc12)CCC(C)(C)O3,1.1,-2.0,153.0*,22.8,-155.6
c1ccc(N=Nc2ccc(C3=NCCO3)cc2)cc1,2.7,/,-0.8,35.9*,12.2
O=C(c1ccc(Cl)c(Cl)c1)N1CCC(=O)N(C(COCc2cccc(C(F)(F)F)c2)Cc2ccccc2)CC1 (centres undefined),3.2,-8.1,72.6*,0.9,16.8
Nc1c(Cl)ncnc1N/N=C/c1cccc(O)c1,3.2,2.8,-2.1,41.5*,10.3
Cc1cccn2cc(-c3ccc(S(=O)(=O)N4CCOCC4)cc3)nc12,-0.8,-20.0,186.9*,18.3,-103.7
CCOc1ccc(Cn2c3ccc(OC)cc3c3nc4ccccc4nc32)cc1,65.4*,-3.5,-3.5,-4.2,-9.3
O=C1c2cccc3cc([N+](=O)[O-])cc(c23)C(=O)N1/N=C/c1ccc(O)cc1O,-22.8,90.4,-3.9,55.7*,8.5
Cn1c(CNc2ccc(O)cc2)nc2ccccc21,105.0*,2.2,-1.1,6.3,-11.5
C=CCN1C(=O)[C@@H](CC(=O)NCc2cccs2)[C@]2(C(=O)OCC)CCCCC/C=C/12,/,/,/,/,-0.5
COC(=O)[C@@H](C)NC(=O)C(Cc1ccc2c(c1)OCO2)NC(C)=O (some centres undefined),/,/,/,/,-2.9
Fc1ccc(-n2c(-c3ccco3)nc3nc4ccccc4nc32)cc1,5.8,-8.4,125.6*,11.6,-91.4
Cc1ccccc1NC(=O)CSc1nc(N)c(C#N)c(-c2cccs2)c1C#N,-6.3,-3.5,11.3,29.7,8.8
COc1cccc(CNC(=O)[C@H]2CCCN2C(=O)[C@H]2CCCN2C(=O)c2ccccc2)c1,/,/,/,/,2.1
Oc1ccc(-c2nc(-c3ccc(O)c(O)c3)cs2)cc1,13.1,-0.5,-1.7,-3.7,5.1
O=Cc1cc(N=Nc2ccc(S(=O)(=O)O)cc2)ccc1O,-0.3,0.6,-22.4,19.8,14.5
N#Cc1cnc2ncnn2c1-c1ccccc1,-2.1,-0.9,-1.7,4.0,13.4
Cn1ccc2c(-c3ccc(C(C)(C)C)cc3)cc3c(c21)C1CCC3C1 (centres undefined),/,/,2.6,/,8.1
Cc1nc2oc3c(NCc4ccccc4)ncnc3c2c2c1COC(C)(C)C2,-10.0,7.8,20.0,2.4,-1.2
COc1cc(/C=N/NC(=O)c2ccc(NS(=O)(=O)c3cccs3)cc2)cc(OC)c1O,4.9,2.0,0.6,38.5*,17.1
CN1CCN(C(=S)c2ccc(-c3cccc([N+](=O)[O-])c3)o2)CC1,1.1,-7.7,-3.3,14.3,13.0
O=C(NCc1ccco1)c1nc2nc(-c3cccs3)cc(C(F)(F)F)n2n1,3.6,-9.6,+,27.9,-180.6
O=S1(=O)c2ccc(Br)cc2OC[C@H](Cc2ccccc2)N1Cc1cn(Cc2ccc(C(F)(F)F)cc2)nn1,/,/,/,/,11.9
SMILES,MazF activator,Mtb bLac sens,FBA Mtb inh,GDH-TPI inh,CCHFV vOTU inh
O=C(CSc1nnc(NC(=O)c2c(F)cccc2F)s1)Nc1ccc(F)cc1,179.0*,-5.9,-1.3,-1.0,20.6
O=C(N/N=C/c1ccc([N+](=O)[O-])cc1)c1cc(C2CC2)[nH]n1,9.9,1.2,-0.9,34.9*,16.1
Cc1ccc(/C=N/N2C(=S)SC(C)(C)C2N(O)C(=O)Nc2ccc([N+](=O)[O-])cc2)cc1 (centres undefined),4.1,-2.7,-1.5,20.9,7.8
CC(C)c1ccc(/C=N/Nc2ccc(C(=O)O)cc2)cc1,3.2,12.1,-1.4,31.0*,21.6
c1ccc(C(c2nnnn2C2CCCCC2)N2CCc3ccccc3C2)nc1 (centres undefined),-12.2,10.0,68.7*,2.5,/
O=C(NCC1CCN(C(=O)C(=O)c2cccs2)CC1)c1cccnc1,/,/,/,/,10.9
Cc1cc(=O)oc2c(C)c(OC(=O)c3ccco3)ccc12,-20.7,13.8,5.5,-4.8,-38.0
